BoNT F protease – BoNT/F light chain protease inhibitors, primary screen, biochemical, flow cytometry, MLPCN library; Botulinum neurotoxin type F light chain protease (Clostridium botulinum); inhibition, % at 10 µM; 360,000 tested, 0.22% active; Multiplex microsphere protease cleavage assay; in the data active = inhibition above about 35%, passing the limit was not always enough; inconclusive = no clear call, values can overlap the other calls; also: plate controls were buffer without enzyme for full effect and enzyme alone for no effect
Bead autofluor – compound fluorescence in toxin protease inhibitor counterscreen; compound autofluorescence counterscreen, microsphere flow cytometry; active compounds read high; fluorescence intensity (test concentration not listed); 360,000 tested, 3.1% active; in the data active = fluorescence intensity above about 16000; inconclusive = no clear call, values can overlap the other calls
Anthrax LF inh2 – Bacillus anthracis LF protease inhibitors, primary screen, biochemical, multiplex microsphere, MLPCN library. Lethal factor (Bacillus anthracis), P15917. multiplex microsphere protease cleavage assay. inhibition, % at 10 µM. 360,000 tested, 0.12% active. AID 588501, 2011; also: plate controls were buffer without enzyme for full effect and enzyme alone for no effect
Target sequence (P15917 whole entry, looked up): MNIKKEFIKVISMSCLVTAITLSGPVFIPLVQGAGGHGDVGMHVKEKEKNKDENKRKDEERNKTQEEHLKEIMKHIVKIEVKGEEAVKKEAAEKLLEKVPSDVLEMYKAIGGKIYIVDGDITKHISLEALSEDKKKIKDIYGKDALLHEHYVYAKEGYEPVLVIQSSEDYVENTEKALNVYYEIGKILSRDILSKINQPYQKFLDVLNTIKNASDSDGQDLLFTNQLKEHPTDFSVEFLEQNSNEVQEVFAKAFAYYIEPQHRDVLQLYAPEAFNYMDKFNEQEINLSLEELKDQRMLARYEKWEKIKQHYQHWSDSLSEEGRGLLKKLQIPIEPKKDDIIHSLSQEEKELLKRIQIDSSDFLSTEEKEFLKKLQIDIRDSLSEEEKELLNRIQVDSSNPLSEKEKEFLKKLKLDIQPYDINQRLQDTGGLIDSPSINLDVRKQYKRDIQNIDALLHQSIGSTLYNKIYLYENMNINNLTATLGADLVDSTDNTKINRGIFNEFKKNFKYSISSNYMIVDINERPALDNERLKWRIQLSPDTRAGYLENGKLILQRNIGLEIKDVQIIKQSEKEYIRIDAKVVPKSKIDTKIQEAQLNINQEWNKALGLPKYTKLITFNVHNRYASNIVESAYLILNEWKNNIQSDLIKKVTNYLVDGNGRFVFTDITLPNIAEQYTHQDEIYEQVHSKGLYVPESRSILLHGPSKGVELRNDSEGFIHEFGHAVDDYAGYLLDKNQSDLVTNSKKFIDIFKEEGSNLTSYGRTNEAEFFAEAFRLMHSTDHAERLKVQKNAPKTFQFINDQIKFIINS
BoNT A protease – BoNT/A light chain protease inhibitors, primary screen, biochemical, flow cytometry, MLPCN library; Botulinum neurotoxin type A light chain protease (Clostridium botulinum A str. ATCC 3502); multiplex microsphere protease substrate cleavage; inhibition, % at 10 µM; 360,000 tested, 0.17% active; AID 588499, 2011; also: plate controls were buffer without enzyme for full effect and enzyme alone for no effect
MazF activator – activators of E. coli MazEF toxin-antitoxin RNase, primary screen, biochemical, fluorescence, uHTS | FAM/BHQ RNA-DNA oligo cleavage fluorescence, 5 h | 350,000 tested, 0.32% active | activation, % at 20 µM | AID 504720, 2011 | Endoribonuclease toxin MazF (Escherichia coli (strain K12)), P0AE70; in the data active = activation above about 50%
* = called active by the depositor; ? = inconclusive; / = not tested or not shown. Hits are enriched below; roughly 3.6% of the tested compounds scored in any of these assays. Rule as the data show it, unless noted: active = inhibition above about 30%; inconclusive = no clear call, values can overlap the other calls; inactive = below that.

SMILES	BoNT F protease	Bead autofluor	Anthrax LF inh2	BoNT A protease	MazF activator
COc1ccccc1N1CCN(S(=O)(=O)c2cccc(F)c2)CC1	-2	22849*	-2	-1	0
O=CNCCCc1nc2ccccc2n1Cc1cccc2ccccc12	2	20866*	-16	?	-1
O=C(O)CNC(=O)c1ccccc1NC(=O)c1ccco1	-2	22742*	-1	-1	0
Cc1cc(CNC(=O)Cc2c(F)cccc2Cl)nn1C	2	19997*	-3	0	1
COc1ccc(C(C)(C)C)cc1NC(=O)c1ccoc1C	-1	21536*	-9	1	2
CCn1cc(/C=C(\NC(=O)c2ccccc2Cl)C(=O)NCCN2CCOCC2)c2ccccc21	-6	6626	0	-2	9
COc1ccccc1CNCC(O)(c1ccc(F)cc1)c1ccc(F)cc1	-12	3812	8	-1	3
Nc1c(C(=O)N2CCCCC2)sc(=S)n1-c1ccccc1	-2	21338*	0	-1	-6
O=S(=O)(c1ccc(N2CC=C(c3ccccc3)CC2)nc1)N1CCCC1	-6	24332*	-1	?	0
COC(=O)[C@H](CCSC)NC(=O)NCc1ccccc1F	-2	22106*	1	1	-6
O=C(O)C1CC=CCC1C(=O)N1CCN(c2nc(-c3ccccc3)c3ccccc3n2)CC1 (centres undefined)	-10	2600	0	4	4
COC(=O)C1=NN(c2ccc(C)cc2)C2(S1)SC(C(C)=O)=C(C)N2c1ccccc1 (centres undefined)	-7	23648*	-5	-3	0
O=C(Cc1ccccc1)Nc1ccc(N2CCN(Cc3ccccc3F)CC2)cc1	6	17943*	-12	?	5
O=C(c1ccccc1Cl)N1CCN(c2ncccn2)CC1	-2	6186	3	0	-3
CCOC(=O)Nc1sc2c(c1C(N)=O)CCC(C)C2 (centres undefined)	-3	4113	0	-1	2
O=C(NCc1cc([N+](=O)[O-])ccc1O)c1cccnc1Sc1ccccc1Cl	-2	4344	2	2	-5
Cn1c(Cc2ccccc2)nnc1SCC(=O)Nc1ccccc1	-15	7070	-4	-3	6
Cc1ccc(S(=O)(=O)NCC(=O)NCC(=O)NCCc2ccc(Cl)cc2)cc1C	4	2970	-4	0	2
N#C/C(=C/c1ccc(F)cc1)c1nc(CCN2C(=O)c3ccccc3C2=O)cs1	-7	16963*	-3	-2	11
Cc1ccc(S(=O)(=O)N(C)C)cc1NC(=O)COC(=O)c1ccc2ccccc2n1	-5	6523	-1	-2	-4
Cc1cc(C(=O)NCc2cc(C)n(C)n2)sc1-c1ccccc1	3	18215*	-9	3	-1
O=C(O)/C=C/c1ccccc1Oc1ccccc1	-2	6517	8	1	1
Cc1ccc2c(c1)C1CN(C)CCC1N2C(=O)Nc1cccc(C(F)(F)F)c1 (centres undefined)	7	3147	0	0	13
CCOc1ccc(N2CC(=O)SC2=S)cc1	3	7508	7	8	-12
O=C1CSc2ccccc2N1Cc1ccccc1F	-3	24057*	2	-2	-5
SMILES	BoNT F protease	Bead autofluor	Anthrax LF inh2	BoNT A protease	MazF activator
COc1ccc(CC(=O)NNC2=Nc3cccc4cccc2c34)cc1	?	3615	-10	-2	6
c1ccc2c(c1)oc1c(Nc3ccc4c(c3)OCO4)ncnc12	-5	2438	4	0	4
CCOC(=O)Cc1csc(NC(=O)CSc2nnc3ccccn23)n1	-8	2527	-2	-1	6
Cc1cc(=O)[nH]c2c1c(C)nn2C1CCCC1	5	18691*	-8	5	0
O=S(=O)(c1ccc(N2CCN(c3ccc(F)cc3)CC2)cc1)N1CCCC1	-6	9751	-4	0	8
Cc1nc2ccccc2n1CCc1nc2c3ccccc3nc(=S)n2[nH]1	-4	23484*	0	?	3
O=C(Nc1ccc(C(F)(F)F)cc1)C1CCCN1S(=O)(=O)c1cccc2cccnc12 (centres undefined)	-6	16378*	-9	-1	7
CC1(C(=O)NCc2ccco2)Cc2c(-c3cccc(C(F)(F)F)c3)ccnc2O1 (centres undefined)	4	3691	-3	-1	/

Assay outcomes from PubChem BioAssay.
